High-throughput results (PubChem BioAssay)
Hits are enriched below; roughly 4.8% of the tested compounds scored in any of these assays.
ssDAF12 agonist – activators of S. stercoralis DAF-12 nuclear receptor; HEK293 ssDAF-12/GRIP1 lit1-tk-luc reporter, luminescence; % of 3 µM dafachronic acid response; 370,000 tested, 1% active; activation, % at 6.8 µM;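 active = activation above the mean over all tested compounds plus 3 SD, cut at about 0.9% in these data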
SMARCA2 activ – increases SMARCA2 function in MMTV reporter cells; 370,000 tested, 1% active; activation, % at 9.1 µM; AID 652017; MG213 cells, MMTV-luciferase reporter, dexamethasone, overnight; in the data active = activation above about 7.8%
hcDAF-12 act – activators of H. contortus DAF-12 nuclear receptor; HEK293 hcDAF-12 lit1-tk-luc reporter, luminescence; 0% DMSO, 100% Δ7-dafachronic acid; activation, % at 6.8 µM; 370,000 tested, 1.4% active;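 active = activation above the mean of all tested compounds plus 3 SD, cut at about 5.5% in these data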
DAX1 inh-1 – blocks DAX1 repression of SF-1 activated StAR promoter | HEK293T StAR-luciferase reporter, SF-1/DAX-1 repression relief | inhibition, % at 6.8 µM | 370,000 tested, 1.1% active;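 active = inhibition above the mean over all tested compounds plus 3 SD, cut at about 3.6% in these data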;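 also: higher inhibition means more luminescence from relief of DAX-1 repression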
DAX1 inh-2 – inhibits human nuclear receptor DAX1 | HEK293 Gal4-DAX1 luciferase reporter, luminescence | inhibition, % at 6.75 µM | 340,000 tested, 0.99% active;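 active = inhibition above the mean over all tested compounds plus 3 SD, cut at about 4.2% in these data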;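 also: inhibition shows as a rise in luminescence from relieved DAX1 repression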
Target sequence (P51843 207-470 limits assumed): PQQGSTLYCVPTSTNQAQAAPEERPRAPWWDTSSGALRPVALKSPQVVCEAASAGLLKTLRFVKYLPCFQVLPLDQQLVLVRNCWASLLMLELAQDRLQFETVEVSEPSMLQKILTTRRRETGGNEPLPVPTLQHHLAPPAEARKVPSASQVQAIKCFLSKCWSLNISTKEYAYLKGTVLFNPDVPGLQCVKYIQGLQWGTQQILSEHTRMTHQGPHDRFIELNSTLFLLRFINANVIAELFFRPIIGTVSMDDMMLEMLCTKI
hgDAF-12 ag – agonists of H. glycines DAF-12 nuclear receptor; HEK293 GAL4-hgDAF12 UAS-luciferase reporter, agonist luminescence; normalized to butyrate control; activation, % at 6.8 µM; 370,000 tested, 1.8% active; AID 687014;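 active = activation above a cutoff set at the mean of all screened compounds plus 3 SD, cut at about 10% in these data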
DAX1 inh confirm – NR0B1 (human) inhibition, confirmation | shares compounds with DAX1 inh-1 | HEK293T StAR-promoter luciferase reporter, SF-1/DAX-1 repression | inhibition, % at 6.8 µM | 2,400 tested, 87% active;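 active = inhibition above the average of every tested compound plus 3 SD, cut at about 3.8% in these data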;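 also: active compounds raise luminescence by relieving repression of the StAR reporter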
SF1 mutant ctr – nonselective inhibitor or artifact in SF-1 mutant DAX1 counter-screen; shares compounds with DAX1 inh-1; HEK293 StAR-luciferase, SF-1 AF2 mutant, luminescence; inhibition, % at 6.8 µM; 2,400 tested, 78% active; AID 652136;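 active = inhibition above the mean of all tested compounds plus 3 SD, cut at about 3% in these data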
SMARCA2 conf – SMARCA2 activation, confirmation screen; shares compounds with SMARCA2 activ; MG213 cells, MMTV-luciferase with dexamethasone, luminescence, overnight; MG213 cells expressing E1A, Rb sequestered; DMSO wells 0%, reference activator 100%; activation, % at 9.1 µM; 3,500 tested, 30% active; AID 652260;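 active = activation above its plate's cutoff, the mean activation of tested wells plus 3 SD, cut at about 7.9% in these data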
VP16 Luc act – counter-screen for SMARCA2 activators: GAL4-VP16 luciferase reporter activation. shares compounds with SMARCA2 activ. HEK293 GAL4-VP16 pG5luc reporter, luciferase luminescence; scaled: DMSO wells 0%, SAHA wells 100%. activation, % at 9.1 µM. 3,500 tested, 41% active. AID 686939;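 active = activation above the solvent-only control well mean plus 3 SD, averaged across control plates, cut at about 5.2% in these data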
LXR ag – counter-screen for hcDAF-12 agonists: agonists of human LXR-beta | AID 743027 | activation, % at 6.8 µM | HEK293 Gal4-LXR tk-luc reporter, luminescence, 24 h; normalized: DMSO 0%, positive control 100% | 3,400 tested, under 10 active | shares compounds with hcDAF-12 act;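 active = mean percent activation of the reporter above a cutoff set as the average over tested compounds plus their standard deviation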
Target sequence (P55055 whole entry, looked up, the tested form may be a part): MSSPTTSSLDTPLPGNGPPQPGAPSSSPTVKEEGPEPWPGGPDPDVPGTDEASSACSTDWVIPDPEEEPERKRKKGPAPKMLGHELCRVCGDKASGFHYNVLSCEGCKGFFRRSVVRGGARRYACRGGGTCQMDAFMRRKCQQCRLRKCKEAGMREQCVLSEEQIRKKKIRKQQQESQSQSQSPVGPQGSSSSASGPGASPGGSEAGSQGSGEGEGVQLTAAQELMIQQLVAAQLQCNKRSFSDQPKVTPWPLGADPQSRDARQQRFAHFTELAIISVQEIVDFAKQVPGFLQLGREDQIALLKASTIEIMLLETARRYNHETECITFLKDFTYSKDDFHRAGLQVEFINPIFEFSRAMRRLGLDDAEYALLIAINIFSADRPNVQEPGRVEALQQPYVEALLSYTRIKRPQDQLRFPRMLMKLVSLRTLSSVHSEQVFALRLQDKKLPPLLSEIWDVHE
hcDAF12 ag – hcDAF-12 agonism, confirmation assay. shares compounds with hcDAF-12 act. HEK293 hcDAF-12 lit1-tk-luc reporter, luminescence; % of Δ7-dafachronic acid response. activation, % at 6.8 µM. 3,400 tested, 61% active. AID 743032;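 active = mean activation across triplicate tests above the threshold derived from the earlier primary screen, cut at about 5.5% in these data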
hgDAF12 conf – hgDAF-12 agonism, confirmation assay | shares compounds with hgDAF-12 ag | HEK293 GAL4-hgDAF12 luciferase reporter, agonist mode; percent of butyrate response | activation, % at 6.8 µM | 3,300 tested, 80% active | AID 743050;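 active = mean activation over triplicate wells above the hit cutoff derived from the earlier primary screen, cut at about 11% in these data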
LXR ag 2 – LXR-beta agonism as DAF-12 counter-screen; shares compounds with hgDAF-12 ag; HEK293 Gal4-LXR luciferase reporter, 24 h; activation, % at 6.8 µM; 3,300 tested, under 10 active;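 active = mean activation of the triplicate above a set limit carried over from the primary screen, none filed active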
Hits are given with their value.

Results for COc1ccc(/C=C2/SC(=O)N(CCNC(=O)CC(NC(C)=O)c3ccccc3)C2=O)cc1 (stereo unspecified) ?
ssDAF12 agonist: inactive; SMARCA2 activ: inactive; hcDAF-12 act: inactive; DAX1 inh-1: inactive; DAX1 inh-2: inactive; hgDAF-12 ag: inactive

How did O=C(CN1CCN(c2cccc(Cl)n2)CC1)N1CC(O)CO1 (stereo unspecified) do in these assays?
ssDAF12 agonist: inactive; SMARCA2 activ: inactive; hcDAF-12 act: inactive; DAX1 inh-1: inactive; DAX1 inh-2: inactive; hgDAF-12 ag: inactive

What do the screens show for `Cc1nn(-c2ccccc2)c(C)c1C(=O)OCC(=O)Nc1ccccc1`?
ssDAF12 agonist: inactive; SMARCA2 activ: inactive; hcDAF-12 act: inactive; DAX1 inh-1: inactive; DAX1 inh-2: inactive; hgDAF-12 ag: inactive

Results for O=C(Nc1ccc(N2CCCC2)c(Cl)c1)c1ccccc1F ?
ssDAF12 agonist: inactive; SMARCA2 activ: inactive; hcDAF-12 act: inactive; DAX1 inh-1: 5.1; DAX1 inh-2: inactive; hgDAF-12 ag: 22.1; DAX1 inh confirm: 14.4; SF1 mutant ctr: 4.8; hgDAF12 conf: 16.0; LXR ag 2: inactive

What do the screens show for `Cc1ccc(C2=NN3C(C2)c2ccccc2OC32C(=O)Nc3ccccc32)cc1` (stereo unspecified)?
ssDAF12 agonist: 2.2; SMARCA2 activ: inactive; hcDAF-12 act: 18.5; DAX1 inh-1: 5.3; DAX1 inh-2: inactive; hgDAF-12 ag: 25.5; DAX1 inh confirm: 9.9; SF1 mutant ctr: 9.4; LXR ag: inactive; hcDAF12 ag: 8.3; hgDAF12 conf: 19.6; LXR ag 2: inactive

What do the screens show for `CC(C)(C)c1ccc(NC(=O)Nc2ccc(OCC(=O)N3CCOCC3)cc2)cc1`?
ssDAF12 agonist: inactive; SMARCA2 activ: 8.2; hcDAF-12 act: 6.4; DAX1 inh-1: 5.1; DAX1 inh-2: inactive; hgDAF-12 ag: 15; DAX1 inh confirm: 7.8; SF1 mutant ctr: 4.5; SMARCA2 conf: inactive; VP16 Luc act: 15; hgDAF12 conf: 22; LXR ag 2: inactive

What do the screens show for `Cc1cc(C)c2sc(NC(=O)C3=COCCO3)nc2c1`?
ssDAF12 agonist: inactive; SMARCA2 activ: inactive; hcDAF-12 act: 10.5; DAX1 inh-1: 14.1; DAX1 inh-2: inactive; hgDAF-12 ag: 20.5; DAX1 inh confirm: 9.5; SF1 mutant ctr: 4.3; LXR ag: inactive; hcDAF12 ag: inactive; hgDAF12 conf: 16.7; LXR ag 2: inactive

Results for Cc1ccc(O)c(C(=O)CC(=O)c2ccccc2Cl)c1 ?
ssDAF12 agonist: inactive; SMARCA2 activ: inactive; hcDAF-12 act: inactive; DAX1 inh-1: 5.0; DAX1 inh-2: 5.3; hgDAF-12 ag: 22; DAX1 inh confirm: inactive; SF1 mutant ctr: inactive; hgDAF12 conf: inactive; LXR ag 2: inactive

What do the screens show for `Cc1ccc(Cc2c(-c3ccc(C)cc3)nc3cc(C)ccn23)cc1`?
ssDAF12 agonist: inactive; SMARCA2 activ: inactive; hcDAF-12 act: inactive; DAX1 inh-1: 6.2; DAX1 inh-2: inactive; hgDAF-12 ag: 17.8; DAX1 inh confirm: inactive; SF1 mutant ctr: inactive; hgDAF12 conf: inactive; LXR ag 2: inactive

Results for COc1ccc(OC)c(/C=C/C(=O)N2C(=O)c3cccc(N)c3C2=O)c1 ?
ssDAF12 agonist: inactive; SMARCA2 activ: inactive; hcDAF-12 act: inactive; DAX1 inh-1: inactive; DAX1 inh-2: inactive; hgDAF-12 ag: inactive

How did CC(C)Cn1nc(NC(=O)c2ccco2)c2cc3ccccc3nc21 do in these assays?
ssDAF12 agonist: inactive; SMARCA2 activ: inactive; hcDAF-12 act: inactive; DAX1 inh-1: inactive; DAX1 inh-2: inactive; hgDAF-12 ag: inactive

Results for COc1ccc2c(c1OC)C(=O)OC2Nc1nc(-c2ccc(-c3ccccc3)cc2)cs1 (stereo unspecified) ?
ssDAF12 agonist: 0.9; SMARCA2 activ: inactive; hcDAF-12 act: 9.1; DAX1 inh-1: 5.1; DAX1 inh-2: inactive; hgDAF-12 ag: 21.3; DAX1 inh confirm: 10.4; SF1 mutant ctr: 6.5; LXR ag: inactive; hcDAF12 ag: inactive; hgDAF12 conf: 13.6; LXR ag 2: inactive

What do the screens show for `Cc1cccc(-n2ncc3c(Nc4ccc(F)cc4)ncnc32)c1`?
ssDAF12 agonist: inactive; SMARCA2 activ: inactive; hcDAF-12 act: inactive; DAX1 inh-1: inactive; DAX1 inh-2: inactive; hgDAF-12 ag: inactive

What do the screens show for `Clc1ccccc1N=C1NN=C(c2cccs2)CS1`?
ssDAF12 agonist: 1.3; SMARCA2 activ: inactive; hcDAF-12 act: 10.2; DAX1 inh-1: 7.2; DAX1 inh-2: inactive; hgDAF-12 ag: 17.7; DAX1 inh confirm: 9.5; SF1 mutant ctr: 5.3; LXR ag: inactive; hcDAF12 ag: 9.3; hgDAF12 conf: 16.3; LXR ag 2: inactive

What do the screens show for `O=c1[nH][nH]c2c1[C@H](CCc1cccc(Cl)c1)O[C@H](C1CC1)C2`?
ssDAF12 agonist: inactive; SMARCA2 activ: inactive; hcDAF-12 act: inactive; DAX1 inh-1: inactive; hgDAF-12 ag: inactive

How did Cc1cc(Br)cn2c(Cc3cccc(F)c3)c(-c3ccco3)nc12 do in these assays?
ssDAF12 agonist: inactive; SMARCA2 activ: inactive; hcDAF-12 act: inactive; DAX1 inh-1: inactive; hgDAF-12 ag: inactive

How did Cc1cc(/C=C\c2ccccc2)nc2ccccc12 do in these assays?
ssDAF12 agonist: inactive; SMARCA2 activ: inactive; hcDAF-12 act: 10.3; DAX1 inh-1: 6.0; DAX1 inh-2: 5.6; hgDAF-12 ag: 15.4; DAX1 inh confirm: 6.4; SF1 mutant ctr: 4.1; LXR ag: inactive; hcDAF12 ag: 8.6; hgDAF12 conf: 16.7; LXR ag 2: inactive
